Measured values taken from PubChem BioAssay (Tox21).
“And” between values parts separate entries of the source, which are not always exact repeats. Equal entries are not always repeated. Results filed as inconclusive are left out. A number with no mark means an inactive call. The source made the active and inactive calls. The call rests on the fitted dose curve. Starred links: 1 amine or outer side, 2 acyl side, 3 side chain; linkers in the order of their positions; H or OH if unused. Positions of bridges follow the written chain, without caps; N, C: chain ends. Non-standard residues stand in square brackets, D forms with d. Residues, ends and D or L forms follow the SMILES beside them. Chains are numbered I, II in the order given. Actinocin(9to1) = Cc1c2oc3c(C)ccc(C(=O)[*:1])c3nc-2c(C(=O)[*:2])c(N)c1=O; NMeV = CN[C@H](C(=O)O)C(C)C; Sar = CNCC(=O)O

Biological target: Progesterone receptor (Homo sapiens) (UniProt P06401)
Sequence (P06401 whole entry, looked up): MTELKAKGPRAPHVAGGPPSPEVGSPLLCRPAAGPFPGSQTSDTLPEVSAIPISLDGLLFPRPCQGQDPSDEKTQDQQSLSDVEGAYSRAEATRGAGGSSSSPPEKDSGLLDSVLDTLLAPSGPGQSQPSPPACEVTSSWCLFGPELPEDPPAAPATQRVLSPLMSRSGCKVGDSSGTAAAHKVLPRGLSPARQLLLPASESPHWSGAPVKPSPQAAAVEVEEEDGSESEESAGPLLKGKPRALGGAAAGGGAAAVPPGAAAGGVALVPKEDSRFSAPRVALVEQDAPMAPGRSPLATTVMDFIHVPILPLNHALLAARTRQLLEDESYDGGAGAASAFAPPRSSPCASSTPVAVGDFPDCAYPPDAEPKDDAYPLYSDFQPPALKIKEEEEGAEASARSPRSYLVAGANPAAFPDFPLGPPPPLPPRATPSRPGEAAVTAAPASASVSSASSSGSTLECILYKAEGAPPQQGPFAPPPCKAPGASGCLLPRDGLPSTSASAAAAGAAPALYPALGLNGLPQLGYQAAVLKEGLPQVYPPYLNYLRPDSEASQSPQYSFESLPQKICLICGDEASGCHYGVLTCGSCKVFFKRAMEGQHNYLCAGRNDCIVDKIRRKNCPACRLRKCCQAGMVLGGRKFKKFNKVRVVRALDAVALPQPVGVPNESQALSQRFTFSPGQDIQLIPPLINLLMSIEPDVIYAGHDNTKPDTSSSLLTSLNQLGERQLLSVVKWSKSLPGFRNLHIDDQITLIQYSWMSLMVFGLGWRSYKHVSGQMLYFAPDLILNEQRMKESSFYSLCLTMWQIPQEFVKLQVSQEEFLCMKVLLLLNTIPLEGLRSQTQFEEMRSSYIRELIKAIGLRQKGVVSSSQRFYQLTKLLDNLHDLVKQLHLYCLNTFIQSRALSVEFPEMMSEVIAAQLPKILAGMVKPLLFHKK
Assay: qHTS assay to identify small molecule agonists of the progesterone receptor (PR) signaling pathway (AID 1346784); further: nearly all actives have a fitted effect of over 30% in size
Conditions: PR-UAS-bla HEK293T, beta-lactamase FRET ratio, 16 h; series mostly up to 92.4 µM; activation: at the top concentration
Excerpt: U.S. Tox21 Program National Center for Advancing Translational Sciences [NCATS] NIH Chemical Genomics Center [NCGC] U.S. Environmental Protection Agency [EPA] National Institutes of Environmental Health Sciences [NIEHS] National Toxicology Program [NTP] U.S. Food and Drug Administration [FDA] […] Endocrine disrupting chemicals (EDCs) and their interactions with steroid hormone receptors like PR causes disruption of normal endocrine function. To identify the compounds that activate PR signaling, a PR-UAS-bla GripTite cell line i.e. PR-UAS-bla HEK 293T (Invitrogen, Carlsbad, CA, USA) containing a beta-lactamase reporter gene under the control of an Upstream Activator Sequence (UAS) was used to screen Tox21 10K compound library.
Tox21 Assay Protocol Summary: PR-UAS-bla HEK 293T cells were dispensed at 3,000 cells/5 uL of assay medium containing 2% charcoal stripped FBS per well into black wall/clear-bottom 1536-well plates using a Multidrop Combi (ThermoFisher Scientific, Waltham, MA) dispenser. After the assay plates were incubated at a 37C and 5% CO2 for 6hr, 23 nL of compounds dissolved in DMSO, positive controls or DMSO only was transferred to the assay plate by a Pintool station (Kalypsys, San Diego, CA). The plates were incubated at 37C and 5% CO2 for 16hr. Then 1 uL of LiveBLAzer B/G FRET substrate was added using a BioRAPTR FRD (Flying Reagent Dispenser, Aurora Discovery, San Diego, CA). After the plates were incubated at room temperature for 2 hours, fluorescence intensity was measured by an Envision plate reader (PerkinElmer, Shelton, CT).
On the % scale 0 is the no-effect control and ±100 the full control effect; potency means the concentration at half of the fitted maximal effect.

SMILES | activation | Potency
C=CC(=O)OCCCCCCCC | 0.0678% | 
C=C(C)C1CC=C(C)C(OC(C)=O)C1 (stereo not given) |  | inactive
CC(N)=O | 0.0628% [at 240 µM] | 
OCC(CO)N[C@H]1C[C@](O)(CO)[C@@H](O)[C@H](O)[C@H]1O | 0.76% [at 42.5 µM] | 
Cc1cc(C(C)(C)C)c(O)c(C(C)(C)C)c1 |  | inactive
NNCCc1ccccc1 |  | inactive
COc1ccc(COC(C)=O)cc1 |  | inactive
CCN(CC)c1ccc2c(C)cc(=O)oc2c1 |  | 30.9 µM (active) and 34.4 µM (active)
C/C=C/c1ccc(OCC)c(O)c1 |  | inactive
C1COC(NC(C2CC2)C2CC2)=N1 | -0.223% [at 42.5 µM] | 
CC(C)CCOC(=O)c1ccc(N(C)C)cc1 | -0.272% [at 42.5 µM] | 
O=C1CC2(CCCC2)CC(=O)N1CCCCN1CCN(c2ncccn2)CC1 |  | inactive
Cc1c(O)cccc1C(=O)N[C@@H](CSc1ccccc1)[C@H](O)CN1C[C@H]2CCCC[C@H]2C[C@H]1C(=O)NC(C)(C)C | -7.98% [at 42.5 µM] | 
O=C(O)c1cccc(C(=O)O)c1 |  | inactive
O=C(Nc1ccccc1SSc1ccccc1NC(=O)c1ccccc1)c1ccccc1 | 19.6% | 
CC(C)(O)CCC(C)(C)O | -0.324% | 
CC(C)(C)c1ccc(O)c(C(C)(C)C)c1 | 15.7% | 
CC(=O)C1=C(C)[C@@H]2C[C@@]3(C1)[C@H](C)CC[C@H]3C2(C)C |  | inactive
NC(=Nc1ccccc1)Nc1ccccc1 |  | inactive
CC(=O)Nc1ccc(C(=O)CCl)cc1 |  | inactive

SMILES | activation | Potency
COC(=O)[C@H]1[C@H]2C[C@@H]3c4[nH]c5cc(OC)ccc5c4CCN3C[C@H]2C[C@@H](OC(=O)c2cc(OC)c(OC)c(OC)c2)[C@@H]1OC |  | inactive
CCC(C)(Oc1ccc(C2(c3ccc(OC(C)(CC)C(=O)O)cc3)CCCCC2)cc1)C(=O)O (stereo not given) | 1.42% [at 42.5 µM] | 
Cc1c2oc3c(C)ccc(C(=O)N[C@@H]4C(=O)N[C@H](C(C)C)C(=O)N5CCC[C@H]5C(=O)N(C)CC(=O)N(C)[C@@H](C(C)C)C(=O)O[C@@H]4C)c3nc-2c(C(=O)N[C@@H]2C(=O)N[C@H](C(C)C)C(=O)N3CCC[C@H]3C(=O)N(C)CC(=O)N(C)[C@@H](C(C)C)C(=O)O[C@@H]2C)c(N)c1=O (I: T[dV]P[Sar][NMeV] / II: T[dV]P[Sar][NMeV]; ester I:1-I:C, II:1-II:C; linker I:N-II:N via Actinocin(9to1)) |  | inactive
CCc1ccc(C(c2ccc(CC)cc2)C(Cl)Cl)cc1 |  | inactive
CCOC(=O)C(C)C(C)=O (stereo not given) | 0.49% | 
O=c1n(CC2CO2)c(=O)n(CC2CO2)c(=O)n1CC1CO1 (stereo not given) |  | inactive
CC1=CC(=O)c2ccccc2C1=O | -27.3% | 
CC(=O)CC(=O)Nc1ccc2[nH]c(=O)[nH]c2c1 | -0.647% | 
O=C(OCc1ccccc1)c1ccc(O)cc1 | 0.623% [at 42.5 µM] | 
C=CC(=O)OCCCCCCOC(=O)C=C |  | inactive
CCCCCCCCCCCCCCCCCl |  | 3.84 µM (active)
Cc1cc(OCCOCC[N+](C)(C)Cc2ccccc2)ccc1C(C)(C)CC(C)(C)C | -0.605% [at 42.5 µM] | 
O | -0.0982% | 
CC[C@@H](N)CO | -0.229% | 
Cc1cc(C2(c3cc(C)c(O)cc3C)OS(=O)(=O)c3ccccc32)c(C)cc1O |  | inactive
O=C(O)c1cc(Cl)cc(Cl)c1 | 0.543% | 
CC[C@H]1CN2CCc3cc(OC)c(OC)cc3[C@@H]2C[C@@H]1C[C@H]1NCCc2cc(OC)c(OC)cc21 | -4.69% [at 42.5 µM] | 
CC(C)(C)NCC(O)c1cc(O)cc(O)c1 (stereo not given) | 1.16% [at 42.5 µM] | 
Oc1ccc(Cl)cc1Cc1cc(Cl)ccc1O |  | inactive
CCCCN(CCO)CCCC | -0.378% | 
